PubChem BioAssay (NCI)
Compounds without any hit were thinned out: in the full panel of roughly 79,000, 15% have a hit. Unmarked numbers belong to inactive results. Calls of active or inactive are those of the source. Cut-off read from the data, not from the text of the source: active = growth inhibition above about 70%; inactive = the rest.

Tests used:
[1] = NCI Yeast Anticancer Drug Screen. Data for the rad50 strain (AID 155);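 note: 0% = growth of vehicle-only cultures of the same strain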; settings: S. cerevisiae rad50 strain growth inhibition; at 50.0 µM; hits give high values
Summary of the method: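 DNA repair mutant yeast, compound exposure, growth read-out; inhibition is taken relative to vehicle.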

[2] = NCI Yeast Anticancer Drug Screen. Data for the mec2-1 strain (AID 157); settings: S. cerevisiae mec2-1 strain, at 50.0 µM, hits give high values
Summary of the method: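 Each compound was tested on mec2-1 yeast, a strain altered in DNA damage repair or cell cycle control. Growth inhibition is reported relative to vehicle.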

[3] = NCI Yeast Anticancer Drug Screen. Data for the sgs1 mgt1 strain (AID 161);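 note: 0% = growth of cultures given vehicle only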; settings: S. cerevisiae sgs1 mgt1 strain, at 50.0 µM, hits give high values
Summary of the method: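 Mutant yeast exposed to compound; growth scored against vehicle-only wells.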

[4] = NCI Yeast Anticancer Drug Screen. Data for the cln2 rad14 strain (AID 165);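 note: 0% = growth equal to vehicle treated cultures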; settings: S. cerevisiae cln2 rad14 strain, at 50.0 µM, hits give high values
Summary of the method: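 Test compounds were added to cln2 rad14 yeast cultures; inhibition of growth was then determined by comparison with vehicle treatment.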

[5] = NCI Yeast Anticancer Drug Screen. Data for the bub3 strain (AID 167); settings: S. cerevisiae bub3 mutant strain, at 50.0 µM, hits give high values
Summary of the method: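 In this screen, a yeast mutant lacking normal mitotic checkpoint function is challenged with compound. Relative growth versus vehicle gives the inhibition value.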

[6] = NCI Yeast Anticancer Drug Screen. Data for the mlh1 rad18 strain (AID 175); settings: S. cerevisiae mlh1 rad18 strain growth inhibition; at 50.0 µM; hits give high values
Summary of the method: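 Inhibition values reflect reduced growth of mutant yeast versus vehicle-treated controls following compound exposure; the mutations affect DNA damage repair.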

SMILES	growth inhibition [1]	growth inhibition [2]	growth inhibition [3]	growth inhibition [4]	growth inhibition [5]	growth inhibition [6]
O=C(O)/C=C\c1cccc([N+](=O)[O-])c1	11.9%	-16.4%	7.4%	22.3%	27.6%	-14.8%
CN(C)c1ccc(C(=O)C2CCCCC2)cc1	29.1%	7.5%	13.6%	-4.8%	-5.2%	21.8%
CCCCCCCC(=O)NC(O)C(Cl)(Cl)C(C)Cl (stereo unspecified)	31.1%	-6.35%	3.35%	-21.4%	-1.55%	9.35%
O/N=C/c1ccc(O)c(O)c1	16.4%	-7.35%	-4.05%	-0.7%	10.8%	4.75%
CCC(=O)Oc1ccc(CCC(C)=O)cc1OC	4.15%	-7.55%	-16.8%	-26.6%	-2.3%	25.8%
Cc1cc(S(=O)(=O)Nc2n[nH]c(-c3ccc(Cl)cc3)n2)c(SSc2cc(Cl)c(C)cc2S(=O)(=O)Nc2n[nH]c(-c3ccc(Cl)cc3)n2)cc1Cl	34.5%	15.2%	27.8%	34.7%	30.6%	32.2%
Cc1ncc(N)nc1C	-5.25%	-15.8%	-26.5%	-35.5%	-22.6%	-43%
CN(C)c1ccc(/C=N\N=C\c2ccco2)cc1	7.65%	-3.2%	22.6%	-40.2%	-7.55%	10.1%
[N-]=[N+]=Nc1ccccc1C(=O)NC(=O)Nc1ccccc1	-14.1%	1.95%	5.5%	-19.2%	2.45%	-2.1%
c1ccc(CNc2ncncc2-c2ccccc2)cc1	2.75%	3.85%	17.4%	9.1%	1.6%	5.15%
C=C1C(=O)OC2(C)CCC1CC1OC1(C)CC/C=C(\C)CCC2OC(C)=O (stereo unspecified)	-3.95%	-6.55%	17.4%	8.25%	-3%	7.85%
OC(CI)C1OCOC2COCOC21 (stereo unspecified)	-3.2%	4.5%	13.1%	-4%	16.1%	-3.75%
O=C1OCC/C1=C\c1ccsc1	6.4%	10.2%	-6.9%	-6%	-8.3%	-3.4%
CC(=O)NC(CCc1ccccc1)C(=O)O (stereo unspecified)	16.1%	32.4%	0.9%	24.9%	40.8%	13.8%
NC(=O)c1[nH]nc(C2OC(CO)C(O)C2O)c1O (stereo unspecified)	8%	-27.2%	7.35%	-0.05%	-22.9%	8.75%
OC1(Cl)c2cccc3cccc(c23)C1(O)Cl (stereo unspecified)	-0.8%	5.8%	2.6%	-9.45%	0.25%	-14.1%
C=CCOC(=O)CCC(CCC(=O)OCC=C)C(C)=O	-25.4%	-19.4%	0.55%	-9.6%	4.1%	-11.5%
CC1OC(c2cccc([N+](=O)[O-])c2)OCC1(C)C (stereo unspecified)	-14.7%	-19.4%	-4.9%	-32.6%	15.1%	-16.6%
CC(=O)O[C@@H]1[C@@H](C)[C@]2(CC(c3ccoc3)OC2O)C2CCC3O[C@]3(C)[C@]2(C)[C@@H]1OC(C)=O (stereo partly specified)	-16%	-20.1%	-42.6%	-12.2%	-39.5%	-28.4%
Fc1cc(F)c2c(c1)Nc1cc(F)cc(F)c1S2	27.5%	21.6%	4.75%	-13.6%	22.9%	12.7%
O=C1c2ccccc2C(=O)c2c(Cl)cccc21	56.6%	4.7%	-19.2%	-39.5%	-9.35%	7.35%

SMILES	growth inhibition [1]	growth inhibition [2]	growth inhibition [3]	growth inhibition [4]	growth inhibition [5]	growth inhibition [6]
CCC(CC)C1CC[N-]CC1.CCC(CC)C1CC[N-]CC1.CCC(CC)C1CC[N-]CC1.CCC(CC)C1CC[N-]CC1.N#C[S-].N#C[S-].[Co]	16.4%	15.1%	3.1%	13.8%	19.4%	29.7%
O=c1cc(CNC2CC3CCC2C3)[nH]c(=O)[nH]1 (stereo unspecified)	7.35%	-1.2%	-4.25%	-3.45%	0.2%	-0.2%
O=S(=O)(NC1CCC(CC2CCCCC2)CC1)c1ccccc1 (stereo unspecified)	81% (active)	42%	47.5%	40%	88.4% (active)	82.5% (active)
O=S(=O)(c1ccc(Cl)cc1)N1CCN(S(=O)(=O)c2ccc(Cl)cc2)C1	2.05%	8.1%	-14.3%	-21.6%	-0.05%	15.6%
c1cc[n+]2cc3c(ccc4cc5cccc[n+]5cc43)cc2c1	17.4%	11.1%	31.4%	58%	-2.3%	11.6%
Cc1ccc(CO)cc1C	4.75%	-8.5%	-2.2%	-6.55%	-1.35%	-0.15%
S=c1nc(NCc2ccccc2)[nH]c2[nH]ncc12	-6.55%	-17.2%	-1.6%	-17.2%	-21%	-2.55%
CCCCCC1OCC(C)(C)CO1	3.95%	-2.05%	-5.45%	-9.3%	-3.05%	-9.6%
Oc1c(O)c(Cc2ccccc2)c(Cc2ccccc2)c(Cc2ccccc2)c1Cc1ccccc1	40.7%	-19.8%	23.3%	-44.2%	-7.15%	12.8%
CSc1nnc(CF)c(=O)[nH]1	-1.4%	-1.35%	-12.3%	-4.2%	-7.05%	-14.4%
Cc1cn(C2CC(O)C(COC(N)=O)O2)c(=O)[nH]c1=O (stereo unspecified)	-38.2%	-20.9%	-11.6%	-5.3%	-44.3%	2.35%
CC1(C)OP2(O)(OC(C)(C)c3ccccc32)c2ccccc21	31.1%	5.6%	12.3%	1.8%	6.85%	24.1%
COc1ccc(C(=O)OCc2ccccc2CN2CCOCC2)cc1	0.75%	12.5%	-8.45%	30.3%	-4.9%	-26.4%
CN(C)CCN1CC2C3CCCCC3=C3CCCCC3C2C1 (stereo unspecified)	-0.45%	10.1%	31.9%	-24.4%	23.8%	37.9%
NS(=O)(=O)c1ccc(N=C2C=CC(=O)C=C2)cc1	13.6%	4.5%	-0.2%	-36.4%	-4.05%	-3.95%
CC1(C#N)CCCC(c2ccccc2)(c2ccccc2)C1=O (stereo unspecified)	43.2%	40.5%	49.2%	-9.25%	23.9%	34.5%
Nc1ccnc(Sc2ncccc2[N+](=O)[O-])n1	1.2%	-8.15%	-5.75%	-47.8%	7.8%	1.3%
FC(F)(F)c1cccc(N=Cc2ccc(C=Nc3cccc(C(F)(F)F)c3)cc2)c1	10.4%	-9.2%	13.3%	7.6%	-9%	1.35%
CCO/C(O)=C(/C#N)C(=O)NC1=NCCCCC1	6.15%	8.25%	4.75%	-43%	4.65%	16.4%
Cc1cccc(NC(=O)Oc2ccc(Cl)cc2C(=O)c2ccccc2)c1	30.4%	10.7%	35.4%	29.9%	34.4%	26.2%
